From PubChem BioAssay (Tox21) come the findings set out here.

Inconclusive results are not listed. A number with no mark means an inactive call. Calls of active or inactive are those of the source. Calls follow the shape of the dose curve; as a rule, active = well fitted inhibition curve with a large enough effect in the signal ratio in the repeat runs, with a control signal flat; inconclusive = weak or mixed curves, or effect the other way; inactive = flat fitted curve, though single readings scatter; the % refers to the signal ratio.
% is scaled to controls: 0 for no effect and ±100 for the full control effect; potency is read from the fitted curve at half-maximal effect.

D(2) dopamine receptor (Homo sapiens), sequence (P14416 whole entry, looked up): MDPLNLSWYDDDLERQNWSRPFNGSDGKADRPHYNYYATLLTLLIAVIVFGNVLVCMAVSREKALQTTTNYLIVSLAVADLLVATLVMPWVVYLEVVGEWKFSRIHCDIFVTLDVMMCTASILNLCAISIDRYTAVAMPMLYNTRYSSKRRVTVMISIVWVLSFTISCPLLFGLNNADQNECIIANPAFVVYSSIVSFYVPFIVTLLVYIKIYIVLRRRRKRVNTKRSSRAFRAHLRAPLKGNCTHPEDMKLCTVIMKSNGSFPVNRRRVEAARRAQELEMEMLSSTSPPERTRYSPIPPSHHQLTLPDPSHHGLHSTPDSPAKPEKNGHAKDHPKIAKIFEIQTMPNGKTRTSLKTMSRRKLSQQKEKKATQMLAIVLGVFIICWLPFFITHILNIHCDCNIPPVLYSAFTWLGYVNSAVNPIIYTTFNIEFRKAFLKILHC

For the assay, the target named is D(2) dopamine receptor (Homo sapiens) (UniProt P14416). Kind of assay: Dopamine D2 receptor (DRD2) small molecule antagonists, cell-based qHTS assay (AID 1963595). As to conditions: HEK293-DRD2 cAMP HTRF antagonist mode; series mostly up to 92.4 µM; activity change, negative = inhibition: at the top concentration. From the text:
National Center for Advancing Translational Sciences [NCATS]
Division of Preclinical Innovation [DPI]
U.S. Environmental Protection Agency [EPA]
National Institutes of Environmental Health Sciences [NIEHS]
National Toxicology Program [NTP]
U.S. Food and Drug Administration [FDA]
DRD2 is the D2 subtype of the dopamine receptor, which is coupled to Gi subtype of G protein-coupled receptor. This G protein-coupled receptor inhibits adenylyl cyclase activity. The DRD2-HEK293 cell line stably expressing D2 dopamine receptor can be used for screening agonists and antagonists of interactions between D2 and its ligands. The Hek293-DRD2 cAMP assay is based on HTRF technology. It measures changes of cAMP accumulation in response to Gi coupled GPCR activation or inhibition.
Tox21 Assay Protocol Summary:
DRD2-Hek293 cells were dispensed at 600 cells/3uL/well in 1536-well white plates using a Multidrop Dispenser. After the assay plates were incubated at a 37 C/5% CO2 incubator for 24 h, 1 uL of Ro20-1724 at final concentration of 0.1 mM was transferred to the assay plate by a Flying Reagent Dispenser. Following Ro20-1724 addition, 23 nL of compound dissolved in DMSO, positive controls or DMSO only was added to the assay plates via Wako pintool station. The assay plates were incubated at room temperature for 10 min. Next, 1 uL of mixture of NKH477 (final concentration at 200 nM) and quinpirole (final concentration at 12 nM) was added into the plates. After the assay plates were incubated at room temperature for an additional 30 min, 2.5 ul/well of cAMP-d2 and 2.5 ul/well of anti-cAMP-cryptate were added respectively into the assay plates using a Flying Reagent Dispenser. The plates were incubated at room temperature for 1 h. The fluorescence intensity in the plates was measured at 340 nm excitation and 665 & 620 nm emission by an Envision plate reader.
On the technique in general: Quantitative high-throughput screening tests each substance at several concentrations.
For the compound `CC(C)C[C@H](NC(=O)OCC1c2ccccc2-c2ccccc21)C(=O)O`, the “activity change, negative = inhibition” value was 18.5%. For `CCCCOCCOC(=O)c1cccnc1`, the “activity change, negative = inhibition” value was 1.04% [at 42.5 µM]. For the compound `CSc1cnc(C)cn1`, the “activity change, negative = inhibition” value is 6.28% [at 243 µM]. For `CC(C)NCC(O)COc1ccc(COCCOC(C)C)cc1` (stereo not given), the “activity change, negative = inhibition” value was 0.696% [at 42.5 µM].

With `COc1ccc([C@@H]2Sc3ccccc3N(CCN(C)C)C(=O)[C@@H]2OC(C)=O)cc1`, the “activity change, negative = inhibition” value was -8.5% [at 42.5 µM].

On to `OC[C@H]1O[C@@H](O[C@@H]2[C@@H](CO)O[C@](O)(CO)[C@H]2O)[C@H](O)[C@@H](O)[C@H]1O`, for which the “activity change, negative = inhibition” value is -22% [at 42.5 µM]. The same measure, in the same setting: the same measure for `N[C@@H](Cc1cc(I)c(O)c(I)c1)C(=O)O`: 0.593% [at 42.5 µM]. Regarding `CCCCCCCCCCCC(C)=O`, the “activity change, negative = inhibition” value was 8.36%. On the same count and under the same terms, to `Cc1cc2c(OCC(CNC(C)(C)C)OC(=O)c3ccccc3)cccc2[nH]1` (stereo not given) belongs -8.81% [at 42.5 µM]; to `COc1ccc(CCC(=O)c2c(O)cc(O[C@@H]3O[C@H](CO)[C@@H](O)[C@H](O)[C@H]3O[C@@H]3O[C@@H](C)[C@H](O)[C@@H](O)[C@H]3O)cc2O)cc1O`, 4.53%. Turning to `CC(C)COC(=O)c1ccccc1`, the “activity change, negative = inhibition” value is 6.06%. Regarding `CN1C(C)(C)CCCC1(C)C`, the “activity change, negative = inhibition” value is 8.92% [at 42.5 µM]. For the compound `CCC(=O)O[C@]1(C(=O)CCl)[C@@H](C)C[C@H]2[C@@H]3CCC4=CC(=O)C=C[C@]4(C)[C@@]3(F)[C@@H](O)C[C@@]21C`, the “activity change, negative = inhibition” value was -1.75% [at 42.5 µM]. For `COC(C)(C)CCCC(C)CC=O` (stereo not given), the “activity change, negative = inhibition” value is 0.102%.

`CC(C)c1ccc(C(=O)N=C(N)N)cc1S(C)(=O)=O`: the “activity change, negative = inhibition” value was -6.73% [at 42.5 µM]. `CC(C)[N+](C)(C)CC(O)COc1cccc2ccccc12` (stereo not given): the “activity change, negative = inhibition” value is 6.35% [at 42.5 µM]. `CCOC(CN1CCN(CC(C)C(=O)c2ccccc2)CC1)c1ccccc1` (stereo not given): the activity change, negative = inhibition was 9.08% [at 18.9 µM]. Regarding `CC[N+]1(CC)CCC(=C(c2ccccc2)c2ccccc2)C1C` (stereo not given), the “activity change, negative = inhibition” value is 9.57% [at 42.5 µM]. Turning to `CCN(CC)c1ccc(C=O)cc1`, the “activity change, negative = inhibition” value is 1.13%. On the same count and under the same terms, to `CC(C)CCCCCCc1ccc(OCCOCCO)cc1` belongs -0.113%; to `CCCCc1ccc(N)cc1`, -1.06%; to `Cc1nc(-c2ccc(OCC(C)C)c(C#N)c2)sc1C(=O)O`, -1.01% [at 42.5 µM].

Take `Cc1cccc(Oc2ccccc2)c1`: the “activity change, negative = inhibition” value was 3.52%. In the case of `CN(C)CCN1CCOCC1`, the “activity change, negative = inhibition” value is -6.86%. As for `C=CC(=O)OCCCCCCCCCC`, the “activity change, negative = inhibition” value is -7.3%. `OCC(CO)n1cnc(-c2ccc(F)cc2)c1-c1ccnc(Oc2ccccc2)n1`: the “activity change, negative = inhibition” value was 8.9%. For the compound `CCCCCCCCCCOCC(O)CN` (stereo not given), the “activity change, negative = inhibition” value is -16.5% [at 42.5 µM]. The same measure, in the same setting: the same measure for `CCOC(=O)C(O)c1ccccc1` (stereo not given): 8.4% [at 42.5 µM]; for `COc1c(C)c2c(c(O)c1C/C=C(\C)CCC(=O)O)C(=O)OC2`: -0.786% [at 42.5 µM]. In the case of `CCC1(CO)COCOC1`, the “activity change, negative = inhibition” value was 1.7%. Still for that read-out and setting: the same measure for `O=C(CCCCCCCCC#CI)Oc1ccccc1`: -1.92% [at 42.5 µM]; for `ClCCl`: -2.09%. For `CC[C@H](NC(C)C)[C@H](O)c1ccc(O)c2[nH]c(=O)ccc12`, the Potency is 94.4 nM (active). With `CCCCC(CC)COC(=O)c1ccccc1O` (stereo not given), the “activity change, negative = inhibition” value is -0.977% [at 42.5 µM]. For `CCCCCCCCC=O`, the “activity change, negative = inhibition” value is 5.71%. The same measure, in the same setting: the same measure for `CCOc1ccccc1O[C@H](c1ccccc1)[C@H]1CNCCO1`: -0.427% [at 42.5 µM]; for `CCCCCCCCCCOc1cc2c(=O)c(C(=O)OCC)c[nH]c2cc1OCC`: 8.14% [at 8.38 µM]. For the compound `Nc1ccc(C(=O)Oc2ccccc2)c(O)c1`, the “activity change, negative = inhibition” value is 1.12% [at 42.5 µM]. As for `Cc1ccc(Cl)cc1Cl`, the “activity change, negative = inhibition” value was 3.67%. Same read-out and setting: the same measure for `CC(=O)Nc1ccc(S(=O)(=O)Nc2cc(C)on2)cc1`: 1.24% [at 42.5 µM].
